This passage reports Percent Effect results from ChEMBL document CHEMBL3988442, “University of Dundee, Small-Polar-MMV Screening Library” (2021).

The structures appear in SMILES notation.

The experiment deals with Chromo domain-containing protein 1 (Saccharomyces cerevisiae (strain ATCC 204508 / S288c) (Baker's yeast)) (UniProt P32657). The experiment can be described thus: ScCHD-1 Enzyme Inhibition Assay. More on the design: scale not given: in the data most compounds retested in dose-response had high values. The experiment is classed as functional. As to conditions: 30 µM.
Sequence of Chromo domain-containing protein 1 (Saccharomyces cerevisiae (strain ATCC 204508 / S288c) (Baker's yeast)) (P32657 whole entry, the tested form may be a part): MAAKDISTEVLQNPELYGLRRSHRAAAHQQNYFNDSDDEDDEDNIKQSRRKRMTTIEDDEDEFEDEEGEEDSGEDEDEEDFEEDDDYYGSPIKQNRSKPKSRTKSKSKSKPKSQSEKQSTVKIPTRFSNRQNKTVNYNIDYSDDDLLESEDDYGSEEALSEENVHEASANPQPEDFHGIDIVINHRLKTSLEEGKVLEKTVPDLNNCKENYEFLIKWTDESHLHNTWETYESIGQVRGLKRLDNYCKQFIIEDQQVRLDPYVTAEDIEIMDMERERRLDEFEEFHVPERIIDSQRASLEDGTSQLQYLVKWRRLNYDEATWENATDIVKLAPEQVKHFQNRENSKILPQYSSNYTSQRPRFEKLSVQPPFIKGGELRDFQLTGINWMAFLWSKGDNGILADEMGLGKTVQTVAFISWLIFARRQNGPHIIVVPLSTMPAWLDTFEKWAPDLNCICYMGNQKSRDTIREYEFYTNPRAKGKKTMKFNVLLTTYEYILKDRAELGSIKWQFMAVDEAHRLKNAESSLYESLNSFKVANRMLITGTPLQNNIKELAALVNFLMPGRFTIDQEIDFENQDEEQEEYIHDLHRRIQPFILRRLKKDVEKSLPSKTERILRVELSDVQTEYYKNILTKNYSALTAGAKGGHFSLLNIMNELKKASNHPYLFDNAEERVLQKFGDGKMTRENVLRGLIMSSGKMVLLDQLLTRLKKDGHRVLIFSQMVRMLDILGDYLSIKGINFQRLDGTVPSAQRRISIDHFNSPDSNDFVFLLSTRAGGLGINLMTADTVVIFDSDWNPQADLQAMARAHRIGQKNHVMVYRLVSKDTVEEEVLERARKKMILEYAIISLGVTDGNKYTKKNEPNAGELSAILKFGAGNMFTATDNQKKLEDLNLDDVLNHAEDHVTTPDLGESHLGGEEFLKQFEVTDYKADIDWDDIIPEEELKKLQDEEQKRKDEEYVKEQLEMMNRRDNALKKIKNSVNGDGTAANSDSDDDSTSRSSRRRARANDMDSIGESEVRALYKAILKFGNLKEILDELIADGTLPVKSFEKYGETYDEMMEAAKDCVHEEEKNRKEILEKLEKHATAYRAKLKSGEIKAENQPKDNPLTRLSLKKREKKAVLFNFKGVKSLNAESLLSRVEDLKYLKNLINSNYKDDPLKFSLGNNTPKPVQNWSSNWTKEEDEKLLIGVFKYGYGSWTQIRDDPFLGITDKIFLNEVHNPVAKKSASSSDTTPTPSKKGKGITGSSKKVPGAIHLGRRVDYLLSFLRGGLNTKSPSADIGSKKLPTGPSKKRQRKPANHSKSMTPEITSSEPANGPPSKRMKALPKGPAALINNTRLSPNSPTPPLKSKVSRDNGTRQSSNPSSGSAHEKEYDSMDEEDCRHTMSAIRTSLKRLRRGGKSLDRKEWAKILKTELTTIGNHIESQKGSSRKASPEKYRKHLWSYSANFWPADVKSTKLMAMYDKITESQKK
`CCC1CN(CC(=O)Nc2sccc2C#N)CCO1` (stereo not given): the Percent Effect was -9.42%.
`CCn1c(C(=O)N2CCN(CC(C)O)CC2)cc2ccccc21` (stereo not given): the Percent Effect is -10.6%.
Take `O=C(NCCCN1CCCC1)c1n[nH]c(=O)c2ccccc12`: the Percent Effect is -6.65%.
For `COCC1CCCN(C(=O)c2cc(Cn3ccc4ccccc43)[nH]n2)C1` (stereo not given), the Percent Effect worked out at 127%.
`CC(C)S(=O)(=O)NCC1CCCN(C(=O)c2ccc3c(c2)CCC3)C1` (stereo not given): the Percent Effect was -5.72%.
With `N#Cc1c(F)cccc1N1CCC(NS(=O)(=O)c2cccs2)CC1` the figure was -4.33%; with `CNc1nc2c(c(C(=O)N3CCCC3)n1)CN(Cc1nccn1C)CC2`, -2.56%; with `CC(C)CCN1CN=C(NS(=O)(=O)c2ccc(F)cc2)NC1`, -8.81%.
With `CN(Cc1ncc(C(C)(C)C)o1)C1CCCN(c2cccnn2)C1` (stereo not given) the figure was -3.04%.
With `Cc1nc2cc(C3CCN(Cc4cccc(F)c4F)C3)nn2c(O)c1C` (stereo not given) the figure was -14.4%; with `CCS(=O)(=O)CCN1CCCC1c1noc(C2CC2)n1` (stereo not given), -7.2%; with `Cc1nc(Cn2nc(C3CCNCC3)n(Cc3ccccc3)c2=O)no1`, -4.29%.
For the compound `CN(C)C(=O)COC1COC2(CCN(S(C)(=O)=O)CC2)C1` (stereo not given), the Percent Effect was -1.01%.
As to `CCNC(=O)NC(=O)CSC(C)c1c(F)cccc1F` (stereo not given), the Percent Effect was -6.68%.
For the compound `Cn1cccc1CNC(=O)CCCc1nnc2ccccn12`, the Percent Effect was -6.43%.
With `Cc1cccc(CN(Cc2ccc(C)o2)C2CC(C)(C)NC(C)(C)C2)n1` the figure was -0.669%; with `Cc1ccc(C2CSCCN2C(=O)c2ccsc2)o1` (stereo not given), -3.21%.
Take `Cc1csc(N2CCN(C(=O)CCC(=O)c3ccc(C)s3)CC2)n1`: the Percent Effect came to 17.6%.
With `O=C(c1cnccn1)N1C[C@@H]2CC[C@H](C1)N(C(=O)Cc1ccsc1)C2` the figure was -0.624%; with `Cc1ncsc1C(=O)N1CCCC(c2noc(C(C)C)n2)C1` (stereo not given), -10.2%.
